Shown are actives, neighbours in structure and some others; about 2.2% of the full set was active somewhere.
PolyA inh – polyadenylation inhibitors in yeast reporter cells, primary screen, luminescence, S. cerevisiae. S. cerevisiae SKY197-pL101 polyadenylation reporter, beta-gal luminescence; efflux-impaired pdr1/pdr3 knockout yeast; score 100 = 6 SD above DMSO. activity score, % at 12 µM. 300,000 tested, 0.02% active. AID 1875, 2009;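 active = lowest replicate activity score at least 50, where 100 means six control SD above control mean; inconclusive = lowest score under 50 but half or more replicates reach 50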;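 note: yeast exposed to compound for 9 h at 30 °C; higher score means more reporter readthrough which indicates perturbed polyadenylation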
EBNA-1 inhibitor – EBNA-1 DNA-binding inhibitors, primary screen, biochemical, fluorescence polarization; inhibition, % at 14.8 µM; AID 1950, 2009; 300,000 tested, 0.34% active; in the data active = inhibition above about 28%
ZTA counter – ZTA (EBV) inhibition in EBNA-1 counter-screen | P03206 | ZTA-DNA binding, fluorescence polarization | inhibition, % at 11 µM | 320,000 tested, 0.15% active | AID 2234; in the data active = inhibition above about 33%
Target sequence (P03206 whole entry, looked up): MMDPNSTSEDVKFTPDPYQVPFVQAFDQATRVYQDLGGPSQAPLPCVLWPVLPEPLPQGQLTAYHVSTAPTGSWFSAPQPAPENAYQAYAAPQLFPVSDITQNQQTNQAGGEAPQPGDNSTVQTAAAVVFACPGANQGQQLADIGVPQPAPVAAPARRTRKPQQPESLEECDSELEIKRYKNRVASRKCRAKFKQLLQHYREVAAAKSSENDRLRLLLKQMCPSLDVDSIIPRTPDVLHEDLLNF
dFosB act-1 – activators of delta FosB homodimer, primary screen, biochemical, fluorescence polarization, TAMRA-CDK5 oligo, single point. purified delta FosB; percent of positive-control signal above neutral wells. activation, % at 25 µM. 340,000 tested, 0.99% active. Protein FosB (Mus musculus), P13346;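 active = mean activation above about 17%, with every replicate also reaching it, limit read from the data, passing the limit was not always enough; inconclusive = only one of the two conditions met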
Target sequence (P13346 whole entry, looked up): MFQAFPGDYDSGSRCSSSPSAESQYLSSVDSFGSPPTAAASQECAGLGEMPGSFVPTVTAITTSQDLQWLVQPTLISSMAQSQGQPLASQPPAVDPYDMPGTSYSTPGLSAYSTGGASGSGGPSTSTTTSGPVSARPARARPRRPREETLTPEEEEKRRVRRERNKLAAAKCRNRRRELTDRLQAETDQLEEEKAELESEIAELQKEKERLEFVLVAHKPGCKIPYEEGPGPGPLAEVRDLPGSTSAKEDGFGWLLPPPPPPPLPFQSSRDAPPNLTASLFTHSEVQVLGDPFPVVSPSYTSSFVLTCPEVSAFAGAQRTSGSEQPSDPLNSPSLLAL
NLRP3 yeast inh – NALP3 inflammasome inhibitors in reconstituted yeast, primary screen, luminescence, uHTS | inhibition, % at 10 µM | Yeast reconstituted NLRP3/ASC/caspase-1, beta-gal luminescence, 24 h | 330,000 tested, 0.39% active;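 active = inhibition of 50% or more; inactive = inhibition below 50%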;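 note: plate controls were induced DMSO wells for no effect and uninduced yeast grown without galactose for full effect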
NALP1 yeast inh – NALP1 inflammasome inhibitors in reconstituted yeast, colorimetric, S. cerevisiae, triplicate retest | 280,000 tested, 0.61% active | S. cerevisiae NALP1/ASC/caspase-1 growth, X-gal OD620, 72 h | inhibition, % at 10 µM | AID 2071, 2009; in the data active = inhibition mostly above about 24%, no sharp cut-off; inactive = mostly below about 32%
dFosB act-2 – activators of mouse delta FosB DNA binding, confirmation, biochemical, fluorescence polarization, TAMRA-CDK5 oligo, cherry-picked samples; purified delta FosB; normalised: neutral wells 0, positive control 100; AID 588690, 2011; 2,400 tested, under 10 active; shares compounds with dFosB act-1; activation, % at 24.9 µM;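 active = highest replicate activation at or above 34% and every replicate reaching that threshold; inconclusive = meets only one of the two criteria; inactive = meets neither criterion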;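 note: higher polarization means more probe DNA bound by delta FosB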
Numbers without * were called inactive; ? = inconclusive; · = no result given.

SMILES	PolyA inh	EBNA-1 inhibitor	ZTA counter	dFosB act-1	NLRP3 yeast inh	NALP1 yeast inh	dFosB act-2
CCCCn1c(N)c(N(CC(C)C)C(=O)C2CC(=O)N(c3ccc(CC)cc3)C2)c(=O)[nH]c1=O (configuration not stated)	?	-0.8	-21.0	4.3	21.6	·	·
COc1ccc2nc(NC(=O)Cc3cccs3)sc2c1	-10.7	-19.0	-0.9	-0.4	37.6	23.2	·
COc1cccc2c1[C@@H]1CN(CCCCn3c(=O)[nH]c4c(sc5ncc(-c6ccccc6)nc54)c3=O)C[C@@H]1CO2	·	12.5	8.5	39.5*	17.5	·	-0.4
CCOc1cc2[nH]c(=S)n(Cc3ccc(C(=O)NCCN(CC)CC)cc3)c(=O)c2cc1OCC	-27.8	-3.8	10.0	25.5*	0.8	-14.5	-8.7
CC(=O)C1=C(O)C(=O)N(c2cccc(Br)c2)C1c1ccccc1Cl (configuration not stated)	4.0	0.8	6.8	-2.8	7.7	15.0	·
COC(=O)NC(NS(=O)(=O)c1ccccc1)(C(=O)OC)C(F)(F)F (configuration not stated)	-3.4	-2.7	1.2	-4.5	-14.3	6.9	·
O=C(Nc1ccc([N+](=O)[O-])cc1Br)c1cc2ccccc2nc1Cl	-14.6	-1.2	25.6	112.8*	6.7	·	-5.9
Cc1cc(Nc2ccc3c(c2)OCCO3)c2cccc(C)c2n1	0.2	-10.0	-0.3	30.6*	0.4	40.0	6.1
CCc1noc(C)c1C(=O)N(C)CC(=O)Nc1ccc(F)c(F)c1F	-4.2	-5.7	-5.6	-1.3	-0.6	·	·
COc1cc2c(=O)n(Cc3ccccc3)c(=O)n(CC(=O)NCc3ccco3)c2cc1OC	-9.8	·	·	31.2*	·	-0.1	5.0
O=C(CSc1nc2ccccc2c(=O)n1-c1ccc(Cl)cc1)c1ccco1	-8.7	-8.8	10.2	52.8*	-6.2	8.3	3.2
N=C1/C(=C/c2ccc(-c3cccc(C(=O)O)c3)o2)C(=O)N=C2SC(CC(=O)N3CCOCC3)=NN12	-4.9	7.9	1.5	-8.7	21.4	3.7	·
O=C(Nc1ccc2nn(-c3ccccc3)nc2c1)c1cccnc1	·	16.0	-19.0	-19.1	36.6	19.5	·
CCS(=O)(=O)Nc1ccc(-c2nnc(SCC(=O)c3ccc(NC(C)=O)c(OC)c3)o2)cc1	-14.5	6.2	-12.4	33.6*	25.8	-10.3	8.2
CCOc1ccc(C(C(=O)NCC2CCCO2)N(Cc2cccs2)C(=O)c2snc(C(N)=O)c2N)cc1 (configuration not stated)	1.0	-10.6	-11.9	20.5*	2.8	-2.3	6.2
O=C(/C=C/c1ccccc1)NC(=S)Nc1ccccc1C(=O)NC1CCCCC1	-4.6	-9.6	-9.0	39.3*	1.6	4.7	-4.4
Cc1cc(C)c2c(N)c(C(=O)c3ccc(Cl)c(Cl)c3)sc2n1	5.5	2.8	4.1	36.7*	13.3	1.3	3.6
CN1CCN(S(=O)(=O)c2ccc(CNC(=O)c3ccccc3)s2)CC1	3.3	1.5	-6.9	-7.4	15.0	13.8	·
COc1ccc(OC2C(=O)N(Cc3ccc(F)cc3)C2c2cc(OC)c(OC)c(OC)c2)cc1 (configuration not stated)	-7.7	7.7	20.1	-2.6	6.8	11.9	·
CC(C)=C[C@H]1C[C@H](C)[C@H]2CC[C@H](C)c3c(O[C@@H]4OC[C@@H](O)[C@H](O)C4O)c(O)c(C)c1c32 (some centres not stated)	·	·	·	5.4	-3.4	·	·
Cc1c(Cl)cccc1NC(=O)CSc1nncn1-c1ccccn1	7.4	5.2	-1.1	-3.4	18.7	-6.5	·
C=CCN(c1ccccc1)S(=O)(=O)c1cccc(C(=O)Nc2nc3ccccc3[nH]2)c1	-4.9	-7.2	2.5	47.4*	-2.5	-6.0	0.5
Cc1cc(C(=O)NCC(=O)OC(C)C(=O)N2CCOCC2)ccc1[N+](=O)[O-] (configuration not stated)	·	·	1.1	0.5	13.5	·	·
O=C1COc2ccc(C(=O)COC(=O)c3ccccc3F)cc2N1	·	·	·	2.7	1.5	·	·
Cc1noc(C)c1COc1ccccc1C(=O)NCCOc1ccccc1	·	·	·	-8.1	20.9	·	·
SMILES	PolyA inh	EBNA-1 inhibitor	ZTA counter	dFosB act-1	NLRP3 yeast inh	NALP1 yeast inh	dFosB act-2
CC(NC(=O)C1CCN(C(=O)Nc2ccccc2)CC1)c1ccc(Cl)cc1 (configuration not stated)	·	·	6.3	-2.1	1.9	·	·
Cc1[nH]n(-c2ccccc2)c(=O)c1C(c1ccccc1[N+](=O)[O-])C(C#N)C#N (configuration not stated)	-5.3	11.0	-1.8	-6.6	-27.1	-11.0	·
O=C(Cn1ncc2c([nH]c3ccccc32)c1=O)NCCc1ccccc1	-8.1	5.7	13.9	43.5*	-5.4	-3.8	-1.4
CCn1ccc(C(=O)Nc2ccc3c(c2)CCC3)n1	-3.7	5.0	-5.5	1.6	41.2	8.2	·
CCS(=O)(=O)N1CCC(C(=O)Oc2ccc(Cl)cc2)CC1	-2.0	-8.0	-9.7	-10.8	24.9	9.5	·
CCN(c1cccc(C)c1)S(=O)(=O)c1cc(CN2C(=O)c3cccnc3C2=O)ccc1OC	4.7	-5.2	-3.0	-8.5	7.9	-6.0	·
O=C(CCNC(=O)c1ccc([N+](=O)[O-])cc1)NCc1ccco1	·	·	6.3	-3.7	12.1	·	·
CCCC(=O)c1c(NCCO)cc(C)oc1=O	29.0	10.4	-1.1	1.6	-9.5	-13.0	·
Cc1ccc(C2(C(F)(F)F)NC(=O)N3C(=C2C#N)Nc2ccccc23)cc1 (configuration not stated)	·	9.1	10.7	22.8*	7.2	9.3	6.2
CCOC(=O)c1nn(-c2ccccc2)c(=O)cc1OCC(=O)Nc1cc(C)ccc1OC	6.4	3.4	3.0	22.5*	14.4	·	5.5
CCOC(=O)c1c(C)nc2sc(C(=O)Nc3ccc(C(C)=O)cc3)c(N)c2c1-c1ccc(OC)cc1	-14.3	-2.8	4.0	18.7*	-0.4	·	-0.5
Cc1c(-c2cc(Br)ccc2O)nc2cc3c(cc2c1C)OCO3	-35.2	-11.2	-12.7	24.4*	10.2	10.8	5.1
O=C(NC(NC(=S)Nc1c(Cl)cccc1Cl)C(Cl)(Cl)Cl)OCc1ccccc1 (configuration not stated)	1.0	-3.8	-3.0	16.3*	4.7	-14.8	5.5
CCCCC[C@@H]1C=C(C(=O)O)[C@H](c2ccc(OC)c(OC)c2)N1S(=O)(=O)c1ccc(C)cc1	·	·	·	0.7	7.3	·	·
COc1ccc(C(=O)N2CCN(S(=O)(=O)c3ccc(Br)cc3)CC2)cc1	·	·	2.4	-8.2	11.6	·	·
Cc1ccc(-n2c(O)c(C=NCc3ccccn3)c3ccccc3c2=O)cc1	-6.6	8.5	1.9	25.9*	8.7	·	5.5
O=C1/C(=C/c2ccncc2)SC(=S)N1N1CCOCC1	-3.4	-4.7	-3.0	-2.2	29.9	·	·
CC(=O)Nc1nc(-c2cc([N+](=O)[O-])cs2)cs1	-14.3	-13.0	3.7	29.4*	1.5	-4.1	-1.9

From PubChem
